# Experimental data reported in PubChem BioAssay (NCI).
# Compounds without any hit were thinned out: in the full panel of roughly 79,000, 15% have a hit. Unmarked numbers belong to inactive results. Active and inactive are the calls of the source. Cut-off read from the data, not from the text of the source: active = growth inhibition above about 70%; inactive = the rest.
# Assays:
# [1] = NCI Yeast Anticancer Drug Screen. Data for the rad50 strain (AID 155);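 note: 0% = growth of vehicle-only cultures of the same strain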; settings: S. cerevisiae rad50 strain growth inhibition; at 50.0 µM; stronger effect = higher value
# How it was run: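 Vehicle-treated cultures provide the reference for the growth inhibition reported for compound-exposed, repair-deficient yeast.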
# [2] = NCI Yeast Anticancer Drug Screen. Data for the mec2-1 strain (AID 157); settings: S. cerevisiae mec2-1 strain, at 50.0 µM, stronger effect = higher value
# How it was run: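 Vehicle-treated cultures served as reference for growth inhibition of compound-exposed mec2-1 yeast.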
# [3] = NCI Yeast Anticancer Drug Screen. Data for the sgs1 mgt1 strain (AID 161);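 note: 0% = growth of cultures given vehicle only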; settings: S. cerevisiae sgs1 mgt1 strain, at 50.0 µM, stronger effect = higher value
# How it was run: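 Genetically altered yeast, compound exposure, growth inhibition relative to vehicle.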
# [4] = NCI Yeast Anticancer Drug Screen. Data for the cln2 rad14 strain (AID 165);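 note: 0% = growth equal to vehicle treated cultures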; settings: S. cerevisiae cln2 rad14 strain, at 50.0 µM, stronger effect = higher value
# How it was run: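 Each compound was tested on cln2 rad14 yeast. Inhibition of growth was calculated against vehicle-exposed controls.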
# [5] = NCI Yeast Anticancer Drug Screen. Data for the bub3 strain (AID 167); settings: S. cerevisiae bub3 mutant strain, at 50.0 µM, stronger effect = higher value
# How it was run: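 Mutant yeast screening strain plus compound; vehicle-treated cultures serve as the 0% inhibition reference.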
# [6] = NCI Yeast Anticancer Drug Screen. Data for the mlh1 rad18 strain (AID 175); settings: S. cerevisiae mlh1 rad18 strain growth inhibition; at 50.0 µM; stronger effect = higher value
# How it was run: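 Vehicle-treated cultures served as the reference for growth inhibition in a yeast strain carrying DNA damage repair alterations exposed to each compound.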
SMILES,growth inhibition [1] [%],growth inhibition [2],growth inhibition [3],growth inhibition [4] [%],growth inhibition [5],growth inhibition [6]
CCc1ccccc1[N+](=O)[O-],27.2,28.7%,3.8%,4.65,6.45%,21.2%
O=Cc1ccccc1.[C-]#[O+].[C-]#[O+].[C-]#[O+].[Cr],7.35,-34.2%,1.8%,-19.1,11.1%,15.8%
COc1ccccc1CN1CCN(Cc2ccccc2OC)C1c1ccc(N(CCCl)CCCl)cc1,-9.8,-9.05%,-14.7%,-32.5,-1.9%,-4.1%
COC(=O)C1=C(C)NC(C)=C2C(=O)Oc3ccccc3C12 (configuration not stated),4.75,-9.65%,-7.5%,6.6,-6.8%,1.4%
O=[N+]([O-])c1ccc(N2CC2)c([N+](=O)[O-])c1,1.85,-1.95%,10.5%,20,-0.95%,5.45%
COc1ccc(Oc2cc3c(cc2OC)CCN(C)C3)cc1,15.9,7.7%,20.1%,-0.6,-22.9%,-6.6%
CCNP(=O)(OCC)OCC,9.9,-15.6%,12.2%,24.4,7.6%,17.9%
COc1ccc2[nH]cc(/C=C\[N+](=O)[O-])c2c1,6,-10.1%,32.4%,2.2,7.65%,13.8%
COC(=O)c1cc([N+](=O)[O-])cc([N+](=O)[O-])c1,9,32.2%,16.5%,-8.4,18.4%,34.1%
C/C=C(/C)C(=O)O[C@H]1CC[C@@]2(C)[C@@H]3CC[C@H]4[C@]5(O)C[C@H](O)[C@@]6(O)[C@@H](CN7C[C@@H](C)CC[C@H]7[C@@]6(C)O)[C@]5(O)C[C@@]42O[C@@]13O,27.1,-15.9%,18%,0.35,22.8%,30.6%
C#CCOCC(O)C[As](=O)(O)c1cccc(Cl)c1 (configuration not stated),5.85,16.5%,7.9%,-5.3,10.7%,-8.75%
C[C@]12CCC(=O)C=C1CC[C@@H]1[C@@H]2CC[C@]2(C)C(=O)[C@H](n3ccnc3)C[C@@H]12,-1.35,2.45%,0.9%,3.2,-1.2%,5.65%
CC12CCC3C(CC(N4CC4)C4(O)CC(O)CCC34C)C1CCC2=O (configuration not stated),15.6,-10.2%,-3.85%,14.8,-8%,-8%
Cc1ccc(SCC(CSCCO)OCn2cnc3c2NC(N)=NC32OCCO2)cc1 (configuration not stated),6.15,2.3%,-37.2%,-7.4,-12.3%,-56.9%
O=S(=O)(c1ccc(O)cc1)c1ccccc1O,-1.95,-6.35%,15.2%,3.75,0.6%,28.9%
NC(=O)CCC(N)C(=O)O.[Cl-].[Cl-].[Cl-].[Cl-].[Pt+2] (configuration not stated),-1.4,-3.35%,-9.1%,23.9,8.1%,13%
CC(C)=NNC1=NC(C)(C)P(=O)(N2CCCC2C(=O)O)S1 (configuration not stated),0.8,-12.4%,-0.45%,-2.3,5.25%,-9.2%
CCN1CCC2OCOC2C1 (configuration not stated),8.5,2.85%,2.9%,0.5,-0.05%,33.6%
COC(=O)COC1CC[CH-]CC1.[Cl-].[Cl-].[Cl-].[Cl-].[Cl-].[Sb+5].c1ccncc1,20.8,7.8%,18.7%,17.6,4.75%,12.8%

SMILES,growth inhibition [1] [%],growth inhibition [2],growth inhibition [3],growth inhibition [4] [%],growth inhibition [5],growth inhibition [6]
S=C(Nc1ccccc1)N1CC1,-7.85,-22.3%,-19.9%,-11.9,-6.15%,-17.4%
O=C(O)/C=C/C(=O)O.[Ni],-13.8,-21.6%,-28.1%,-45.5,0.35%,0.5%
COC(=O)C(C)N(CCCl)P1(=O)OCCCN1CCCl (configuration not stated),49.2,24.8%,-6.15%,8.7,-20.6%,20.6%
[Cu].[NH2-].[NH2-].[NH2-].[NH2-],-21.8,-15.8%,-23.1%,-64.8,-4.05%,-23.6%
NS(=O)(=O)c1ccc(N=Nc2ccc([As](=O)(O)O)cc2)cc1,43,6.6%,18.6%,19.2,3.45%,19.9%
O=[N+]([O-])c1ccc(SN2C3CCCCC32)c([N+](=O)[O-])c1 (configuration not stated),3.85,11.7%,6.1%,7.85,11.8%,22.7%
O=C1c2ccccc2C2(O)C3C=CCCN3CN12 (configuration not stated),2.65,9.1%,-1.25%,4.15,-4.05%,-6.75%
N#CCC#N,-3.7,-3.95%,16.3%,-3.1,2.75%,-1%
O=C(Cc1ccccc1)OCC1CCCO1 (configuration not stated),18.2,-6.6%,-3.45%,-25.7,-17.8%,10.5%
CC(CO)[N+](=O)[O-] (configuration not stated),0.75,1.15%,-5.05%,-15.2,1.5%,1%
Cc1nc2ccc(Br)cc2c(=O)n1-c1nnc(C(C)(C)C)s1,-10.9,-40.4%,-23.2%,-5.75,-20.6%,-12.2%
Nc1ccc(C(=O)O)cc1[As](O)O,-15.1,-4.05%,5.95%,-6.4,0.6%,-17.8%
Clc1ccc(N=c2ccc3ccccc3[oH+]2)cc1.Clc1ccc(N=c2ccc3ccccc3[oH+]2)cc1.[Co],-5.05,-25.4%,14.8%,-59.2,-12.8%,15.6%
Oc1cccc(Cl)c1,-3.15,-30.1%,4.75%,6.1,-2.45%,8.3%
S=P(C1CCCCC1)(C1CCCCC1)C(c1cccnc1)N1CCCC1 (configuration not stated),-6.85,-9.1%,-6.3%,-5.85,20.6%,14.1%
CC1(C)N=C(N)N=C(N)N1c1ccc(CCC(=O)Nc2ccc(S(=O)(=O)F)cc2)cc1,27.6,87.3% (active),76.8% (active),-28.8,-0.55%,54.1%
C(#CP(c1ccccc1)c1ccccc1)c1ccccc1,62.5,34.5%,74.8% (active),20.1,76.8% (active),85.5% (active)
O=C(O)C(O)(Cl)c1cccs1 (configuration not stated),-0.5,-3.35%,-4.8%,-16.6,-7.15%,14.8%
